Measured values taken from the supplement of paper PMC10338343.
± gives the standard deviation.

Tested on: MILI (PIWIL2) piRISC loaded with piRNA #1 (26 nt);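 further: 1 nM active piRISC with 0.1 nM target library at 33 °C single turnover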
Test: pre-steady-state target cleavage rate (min^-1); guide: piRNA #1 5'p-UGAGGUAGUAGGUUGUAUAGUAUCCA; higher = faster piRNA-guided slicing of the target
Details: auxiliary factor: 500 nM mouse GTSF1
Method in brief: (§1)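 In this Cleave-'n-Seq assay, uncleaved targets were sequenced and normalised to depth and to weakly complementary targets. They came from a transcribed, DNA-blocked target RNA library […] mixed with 1 nM active affinity-purified piRISC carrying one synthetic guide, with or without 500 nM GTSF1 partner protein, in HEPES–potassium acetate buffer at 33 °C for 0–8 or 0–960 min. After three trials were pooled and k3 was capped at 0.0001 min^-1, the pre-steady-state cleavage rate was obtained from a burst-and-steady-state fit.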

| Sequence | pre-steady-state target cleavage rate |
| --- | --- |
| GGAGAGUGAUACUAUACAACCUACUACCUCA | 0.227 ± 0.016 |
| GGAGACGAUACUAUACAACCUACUCCUCA | 0.0114 ± 0.0032 |
| GGAGACGAUACUAUACAACCUCUACCUCA | 0.0213 ± 0.0044 |
| GGAGACGAUAUUAUACAACCUACUACCUCA | 0.214 ± 0.013 |
| GGAGUGGAUACUAUACAACCUACUACCUUCA | 0.128 ± 0.01 |
| GGAGACGAUACUAUACAUGCUACUACCUCA | 0.115 ± 0.01 |
| GGAGAGGUUACUAUACUACCUACUACCUCA | 0.151 ± 0.011 |
| GGAGACCAUACCAUACAACCUACUACCUCA | 0.157 ± 0.027 |
| GGAGACGAUACUAUACAACCUACUACGCUCA | 0.19 ± 0.02 |
| GGAGACCAUACUAUACAACCUACUAUCUCA | 0.136 ± 0.013 |
| GGAGUGGAUAGUAUACAACCUUCUACCUCA | 0.0115 ± 0.0038 |
| GGAGAGGAUACUAUACAACCGUACUACCUCA | 0.00509 ± 0.0031 |
| GGAGACGAUACUAUACAACCUACUAUCUCA | 0.149 ± 0.014 |
| GGAGACCUUACUAUACAAGCUACUACCUCA | 0.225 ± 0.015 |
| GGAGUCGAUACAAUACAACCUACUACCUCA | 0.177 ± 0.012 |
| GGAGACGAUACUUUACAACCUACUACCUGA | 0.117 ± 0.021 |
| GGAGAGGAUACUAUACAAGCUACUACCACA | 0.243 ± 0.019 |
| GGAGACCUUACUUAUACAACCUACUACCUCA | 0.0994 ± 0.014 |
| GGAGUGGAUACUAUACAACCUAAUACCUCA | 0.0398 ± 0.0071 |
| GGAGACCUAUGAUAUGUACCUACAUGGAGA [g8:g13:cont:t1A] | < 0.0001 |

| Sequence | pre-steady-state target cleavage rate |
| --- | --- |
| GGAGAGGAUACUAUACAACCUUCAACCUCA | 0.00483 ± 0.0021 |
| GGAGUGGAUACUAUACAAGCUACUACCUCA | 0.233 ± 0.013 |
| GGAGACGAUCUAUACAACCUACUACCUCA | 0.174 ± 0.013 |
| GGAGACCAUUCUAUACAUCCUACUACCUCA | 0.235 ± 0.019 |
| GGAGACGAUACUAAUACAACCUACUACCUCA | 0.134 ± 0.01 |
| GGAGAGGAUACUAUGCAACCUACUACCUCA | 0.214 ± 0.011 |
| GGAGACCUAUCUACUACAACCUACUACCUCA | 0.0541 ± 0.0097 |
| GGAGACCUUACUAAUACAACCUACUACCUCA | 0.0928 ± 0.01 |
| GGAGACGUAUCUAUACAACCUACUACCUCA | 0.156 ± 0.015 |
| GGAGACCUUACUAUACAACCUACUACCGCA | 0.19 ± 0.022 |
| GGAGACGAUACUAUAGAAGCUACUACCUCA | 0.16 ± 0.014 |
| GGAGACGAUACUAUACAACGUACUACGUCA | 0.00557 ± 0.0029 |
| GGAGUGGAUACUAUACAACGUAGUACCUCA | 0.0167 ± 0.0028 |
| GGAGACGAUUCUAAACAACCUACUACCUCA | 0.168 ± 0.012 |
| GGAGACGAUACAAUACAACCUACUACCUGA | 0.116 ± 0.015 |
| GGAGAGGAAACUAUACAACCUAGUACCUCA | 0.0133 ± 0.0079 |
| GGAGACCAUACUAUACAAGCUACUACGUCA | 0.139 ± 0.022 |
| GGAGUGGAUACUAUUACAACCUACUACCUCA | 0.155 ± 0.0095 |
| GGAGUGGAUACUAUACAACCUACUAGCCUCA | 0.115 ± 0.019 |
| GGAGACCUAUGAUAUGUUGCUACUACCUA | < 0.0001 |

Tested on: EfPiwi piRISC loaded with piRNA #1 (26 nt)
Test: pre-steady-state target cleavage rate (min^-1); auxiliary factor: 500 nM Ephydatia muelleri Gtsf1; guide: piRNA #1 5'p-UGAGGUAGUAGGUUGUAUAGUAUCCA; MIWI and MILI are mouse PIWI proteins and EfPiwi is from a freshwater sponge; tags in brackets are library labels; higher = faster piRNA-guided slicing of the target
Details: not given
Method in brief: as §1

| Sequence | pre-steady-state target cleavage rate |
| --- | --- |
| GGAGAGUGAUACUAUACAACCUACUACCUCA | 0.171 ± 0.053 |
| GGAGACGAUACUAUACAACCUACUCCUCA | 0.0048 ± 0.0022 |
| GGAGACGAUACUAUACAACCUCUACCUCA | 0.00608 ± 0.0025 |
| GGAGACGAUAUUAUACAACCUACUACCUCA | 0.00616 ± 0.0034 |
| GGAGUGGAUACUAUACAACCUACUACCUUCA | 0.168 ± 0.061 |
| GGAGACGAUACUAUACAUGCUACUACCUCA | 0.00483 ± 0.0015 |
| GGAGAGGUUACUAUACUACCUACUACCUCA | 0.00488 ± 0.0024 |
| GGAGACCAUACCAUACAACCUACUACCUCA | 0.107 ± 0.044 |
| GGAGACGAUACUAUACAACCUACUACGCUCA | 0.00415 ± 0.0014 |
| GGAGACCAUACUAUACAACCUACUAUCUCA | 0.00899 ± 0.0033 |
| GGAGUGGAUAGUAUACAACCUUCUACCUCA | 0.00338 ± 0.0021 |
| GGAGAGGAUACUAUACAACCGUACUACCUCA | 0.00659 ± 0.0028 |
| GGAGACGAUACUAUACAACCUACUAUCUCA | 0.00856 ± 0.0034 |
| GGAGACCUUACUAUACAAGCUACUACCUCA | 0.00386 ± 0.002 |
| GGAGUCGAUACAAUACAACCUACUACCUCA | 0.00908 ± 0.0047 |
| GGAGACGAUACUUUACAACCUACUACCUGA | 0.00356 ± 0.0024 |
| GGAGAGGAUACUAUACAAGCUACUACCACA | 0.00317 ± 0.0019 |
| GGAGACCUUACUUAUACAACCUACUACCUCA | 0.00736 ± 0.0041 |
| GGAGUGGAUACUAUACAACCUAAUACCUCA | 0.00389 ± 0.0016 |
| GGAGACCUAUGAUAUGUACCUACAUGGAGA [g8:g13:cont:t1A] | < 0.0001 |

| Sequence | pre-steady-state target cleavage rate |
| --- | --- |
| GGAGAGGAUACUAUACAACCUUCAACCUCA | 0.00352 ± 0.0022 |
| GGAGUGGAUACUAUACAAGCUACUACCUCA | 0.008 ± 0.0032 |
| GGAGACGAUCUAUACAACCUACUACCUCA | 0.0198 ± 0.01 |
| GGAGACCAUUCUAUACAUCCUACUACCUCA | 0.00435 ± 0.0029 |
| GGAGACGAUACUAAUACAACCUACUACCUCA | 0.0773 ± 0.031 |
| GGAGAGGAUACUAUGCAACCUACUACCUCA | 0.242 ± 0.091 |
| GGAGACCUAUCUACUACAACCUACUACCUCA | 0.00749 ± 0.0039 |
| GGAGACCUUACUAAUACAACCUACUACCUCA | 0.074 ± 0.027 |
| GGAGACGUAUCUAUACAACCUACUACCUCA | 0.00913 ± 0.0041 |
| GGAGACCUUACUAUACAACCUACUACCGCA | 0.00343 ± 0.0026 |
| GGAGACGAUACUAUAGAAGCUACUACCUCA | 0.00294 ± 0.0013 |
| GGAGACGAUACUAUACAACGUACUACGUCA | 0.00379 ± 0.0014 |
| GGAGUGGAUACUAUACAACGUAGUACCUCA | 0.00292 ± 0.0011 |
| GGAGACGAUUCUAAACAACCUACUACCUCA | 0.00926 ± 0.0045 |
| GGAGACGAUACAAUACAACCUACUACCUGA | 0.0025 ± 0.0015 |
| GGAGAGGAAACUAUACAACCUAGUACCUCA | 0.00323 ± 0.0013 |
| GGAGACCAUACUAUACAAGCUACUACGUCA | 0.00359 ± 0.0023 |
| GGAGUGGAUACUAUUACAACCUACUACCUCA | 0.131 ± 0.047 |
| GGAGUGGAUACUAUACAACCUACUAGCCUCA | 0.00369 ± 0.0017 |
| GGAGACCUAUGAUAUGUUGCUACUACCUA | < 0.0001 |
